Screening results as filed in PubChem BioAssay.
Bcl-xL primary: Bcl-xL (human) inhibition | Q07817 | GST-Bcl-xL / FITC-Bim BH3 peptide fluorescence polarization | inhibition, % at 10.9 µM | 320,000 compounds, 0.7% hits;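 active means inhibition above the mean of all tested compounds plus 3 SD, cutoff set per campaign, cut at about 30% in these data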;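 further: 0% = DMSO wells and 100% = unlabeled Bim-BH3 peptide competitor; inhibitors lower millipolarization by displacing the labeled peptide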
Target sequence (Q07817 whole entry, looked up): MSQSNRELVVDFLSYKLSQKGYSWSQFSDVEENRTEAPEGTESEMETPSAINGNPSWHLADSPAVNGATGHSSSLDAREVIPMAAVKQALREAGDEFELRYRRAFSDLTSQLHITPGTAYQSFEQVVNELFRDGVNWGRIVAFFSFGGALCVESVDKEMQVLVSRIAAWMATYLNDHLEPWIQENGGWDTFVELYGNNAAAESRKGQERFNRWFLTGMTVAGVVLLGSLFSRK
Bim-Mcl-1: inhibitors of Bim-Mcl-1 interaction, human; Q07820; Bead-based flow cytometry, Bim peptide-Mcl-1 binding; inhibition, % at 10 µM; 190,000 compounds, 0.1% hits; AID 1009; in the data active means inhibition above about 40%;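 further: 0% = no compound tracer wells and 100% = peptide blocker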
Mcl1-Noxa inh: Mcl-1/Noxa interaction inhibition; inhibition, % at 21.7 µM; Q07820; 220,000 compounds, 1.5% hits; TR-FRET Mcl-1/Noxa peptide binding, 2 h;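 active means compounds that cut the protein-peptide binding signal by more than 50% relative to plate controls in a single-dose test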;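 further: His-tagged Mcl-1 with rhodamine Noxa BH3 peptide and terbium anti-His antibody; 0% = Mcl-1 plus Noxa peptide wells and 100% = peptide-only wells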
GLD-1 TGE inh: GLD-1-TGE RNA interaction inhibition (C. elegans); Q17339; purified GLD-1 + fluorescein TGE RNA, fluorescence polarization; inhibition, % at 5.96 µM; 320,000 compounds, 0.44% hits;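 active means percent inhibition above a per-plate cutoff, the plate mean of test compounds plus 3 SD, cut at about 30% in these data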;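 further: 0% = DMSO wells with GLD-1 and probe and 100% = wells lacking GLD-1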
MCL1 BIM primary: MCL1-BIM-BH3 interaction inhibition (human); AID 2057; GST-MCL1 / FITC-Bim-BH3 fluorescence polarization; 320,000 compounds, 0.68% hits; inhibition, % at 10.9 µM; Q07820;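 active means inhibition above the mean inhibition of all tested compounds plus 3 SD, set per campaign, cut at about 40% in these data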;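 further: 0% = DMSO wells and 100% = unlabeled Bim-BH3 peptide control; higher means more loss of mP so more displacement of Bim peptide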
Mcl1 Bid PPI: disrupts binding of human Mcl-1 to Bid peptide. Q07820. TR-FRET Mcl-1/Bid-Dy647 peptide binding, 1536-well. inhibition, % at 21.7 µM. 220,000 compounds, 0.97% hits. AID 1021;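 active means compounds that cut the binding signal by more than half at the single screening dose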;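 further: His-tagged Mcl-1 with europium anti-His antibody binding Bid BH3 peptide; 0% = Mcl-1 plus peptide wells and 100% = peptide-only wells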
Starred values were filed as active, the others as inactive; . = not tested or not shown. Rows were chosen to be rich in hits. Some 2.3% of all compounds tested hit in one or more screens of this group.

SMILES	Bcl-xL primary	Bim-Mcl-1	Mcl1-Noxa inh	GLD-1 TGE inh	MCL1 BIM primary	Mcl1 Bid PPI
COc1ccc2cc(C(=O)/C=C/c3cc(OC)c(O)c(OC)c3)ccc2c1	4	.	.	-1	-1	.
NC(=O)c1ccc(/C=N/O)[n+](Cc2ccccc2)c1	3	.	.	-2	4	.
COc1ccc2c(c1)CC/C(=C\Nc1ccc3c(c1)OCO3)C2=O	-24	-4	73*	-33	-27	-9
Cc1ccc2cc3c(N)c(C(=O)N4CC(=O)Nc5ccccc54)sc3nc2c1	-6	0	58*	-12	-19	8
COc1cccc(Nc2nc(NCC3CCCO3)c3ccccc3n2)c1 (centres undefined)	1	2	41	2	-4	92*
O=C(COC(=O)C1CC1)Nc1ccc(S(=O)(=O)N2CCOCC2)cc1	.	.	.	2	.	.
O=C(CCN1C(=O)/C(=C/c2ccc(Cl)cc2)SC1=S)Nc1cccc(C(=O)O)c1	3	.	.	-4	1	.
Cc1cc(C)cc(C(=O)NCC(=O)OCC(=O)N2c3ccccc3NC(=O)C2(C)C)c1	7	16	54*	-2	27	-24
COc1cccc(CN(C)C(=O)c2ccc3nccnc3c2)c1	41*	-1	26	10	48*	2
CN(C)c1ccc(/C=C/c2ccc3c4ccccc4ccc3[n+]2-c2ccccc2)cc1	.	0	84*	.	.	-61
CC(=O)c1ccc(N2CCN(C(=O)c3ccc4c(c3)OCO4)CC2)cc1	0	.	.	3	-4	.
Cc1ccc(-c2cnc(-c3ccccc3C(=O)O)o2)cc1	3	.	.	0	-3	.
CSc1cccc(NC(=O)Nc2ccccc2C(N)=O)c1	-2	.	11	-1	-17	-6
COc1ccccc1CC1(C)NC(=O)N(CC(=O)N2CCc3ccccc3C2)C1=O (centres undefined)	-3	1	15	-4	-8	57*
O=C(NC(=S)Nc1ccc(S(=O)(=O)N2CCCCC2)cc1)c1cccs1	4	0	1	1	16	96*
CN(Cc1nc2ccccc2c(=O)[nH]1)C(=O)c1cc(C2CC2)nn1-c1ccccc1	-3	.	.	-6	-4	.
COc1ccc(C(=O)N2CCN(S(=O)(=O)c3ccc(Br)cc3)CC2)cc1	2	.	.	9	-1	.
O=C(Cc1ccc(Cl)cc1)Nc1ccc(N2CCCC2)cc1	3	-4	-6	3	6	-24
CN1CCN(S(=O)(=O)c2ccc(NC(=S)NC(=O)c3ccc(Cl)cc3)cc2)CC1	.	-7	84*	.	.	2
CCOC(=O)C[n+]1c(C)sc2ccc(OC)cc21	2	-3	54*	0	3	-95
Cc1ccc(C2CC(c3cccs3)=NN2S(=O)(=O)c2ccc(C)cc2)cc1 (centres undefined)	8	-8	-8	-1	-10	-1
O=C(c1ccccc1)c1cc(Cl)ccc1N1C(=O)C=CC1=O	.	4	32	.	.	51*
Fc1ccc(NC(=S)N/N=C/c2cccc(Br)c2)c(F)c1	3	-2	-1	2	3	97*
CCn1c(=N)n(CC(O)c2ccco2)c2ccccc21 (centres undefined)	16	2	-8	3	12	-42
CCOc1ccc(S(=O)(=O)c2c[nH]c3ccc(C)cc3c2=O)cc1	41*	.	.	19	19	.
SMILES	Bcl-xL primary	Bim-Mcl-1	Mcl1-Noxa inh	GLD-1 TGE inh	MCL1 BIM primary	Mcl1 Bid PPI
Cc1csc(=O)n1CCC(=O)N(C)Cc1c(F)cccc1Cl	.	.	.	0	.	.
COc1ccc(-n2c(N)c(-c3nc4ccccc4n3C)sc2=S)cc1	6	-3	89*	-2	2	-7
Cc1ccc(S(=O)(=O)NCCC(=O)N2CCOCC2)cc1C	2	.	.	0	6	.
Cc1ccc(-n2c(=O)c3cc4c(=O)n(-c5ccc(C)c(C)c5)c(=O)c4c(C(=O)c4ccc(C(=O)O)cc4)c3c2=O)cc1C	12	.	95*	1	5	102*
CC1(OC(=O)C2CCCC2)C(=O)C=C2C=C3CCCN3C=C2C1=O (centres undefined)	18	.	.	14	29	.
CC(=O)c1ccc(OCc2cc(C(=O)NCCc3ccc(Cl)cc3)no2)cc1	8	.	.	4	5	.
